Test results as given in the supplement of paper PMC10849652.
Of roughly 7,900 targets only a part is listed; those with a hit were picked by preference. About 0.6% of all pairs of compound and target were hits. Unmarked numbers belong to inactive results.

compound: C1=CC(=CC=C1C2=NC3=C(N2)C=C(C=C3)C(=O)N)OC4=CC=C(C=C4)Cl; test: log2 fold change, soluble protein after heating vs DMSO (PISA); higher = thermal stabilisation; K562 cells, 10 uM, 30 min; active = over 0.2 and 3.5 SD of the protein, either way, in both replicates (recomputed)
In short: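 K562 cells at 2×10^6 cells/mL were treated for 30 min with 10 μM compound, and aliquots were heated for 3 min over 48°C-58°C before pooling. Extraction used PBS with 0.5% NP-40 at 4°C, and soluble protein was the supernatant after 21,000xg for 90 min, measured by TMTpro 16plex LC-MS/MS with channel sums equalised. Thermal stability values, relative to control samples and from duplicates, are log2 fold changes.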

Sequence of UniProt Q6P1M0 (Q6P1M0 whole entry, looked up): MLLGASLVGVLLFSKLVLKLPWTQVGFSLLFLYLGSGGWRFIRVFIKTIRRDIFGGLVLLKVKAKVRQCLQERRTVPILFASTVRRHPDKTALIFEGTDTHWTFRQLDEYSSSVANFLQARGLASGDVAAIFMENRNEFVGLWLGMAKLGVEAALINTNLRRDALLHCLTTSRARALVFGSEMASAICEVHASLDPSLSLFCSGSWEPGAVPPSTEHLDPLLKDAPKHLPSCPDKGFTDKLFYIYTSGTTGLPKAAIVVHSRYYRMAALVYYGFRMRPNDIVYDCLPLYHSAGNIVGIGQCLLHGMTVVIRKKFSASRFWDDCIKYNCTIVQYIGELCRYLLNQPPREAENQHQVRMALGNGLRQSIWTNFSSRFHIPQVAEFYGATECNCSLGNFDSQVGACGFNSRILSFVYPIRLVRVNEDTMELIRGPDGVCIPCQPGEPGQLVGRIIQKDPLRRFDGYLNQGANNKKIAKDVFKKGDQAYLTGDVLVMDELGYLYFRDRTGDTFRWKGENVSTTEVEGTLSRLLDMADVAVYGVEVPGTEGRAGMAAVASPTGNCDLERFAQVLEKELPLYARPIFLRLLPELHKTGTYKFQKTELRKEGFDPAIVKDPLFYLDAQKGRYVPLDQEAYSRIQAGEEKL
Sequence of UniProt Q9H2K8 (Q9H2K8 whole entry, looked up): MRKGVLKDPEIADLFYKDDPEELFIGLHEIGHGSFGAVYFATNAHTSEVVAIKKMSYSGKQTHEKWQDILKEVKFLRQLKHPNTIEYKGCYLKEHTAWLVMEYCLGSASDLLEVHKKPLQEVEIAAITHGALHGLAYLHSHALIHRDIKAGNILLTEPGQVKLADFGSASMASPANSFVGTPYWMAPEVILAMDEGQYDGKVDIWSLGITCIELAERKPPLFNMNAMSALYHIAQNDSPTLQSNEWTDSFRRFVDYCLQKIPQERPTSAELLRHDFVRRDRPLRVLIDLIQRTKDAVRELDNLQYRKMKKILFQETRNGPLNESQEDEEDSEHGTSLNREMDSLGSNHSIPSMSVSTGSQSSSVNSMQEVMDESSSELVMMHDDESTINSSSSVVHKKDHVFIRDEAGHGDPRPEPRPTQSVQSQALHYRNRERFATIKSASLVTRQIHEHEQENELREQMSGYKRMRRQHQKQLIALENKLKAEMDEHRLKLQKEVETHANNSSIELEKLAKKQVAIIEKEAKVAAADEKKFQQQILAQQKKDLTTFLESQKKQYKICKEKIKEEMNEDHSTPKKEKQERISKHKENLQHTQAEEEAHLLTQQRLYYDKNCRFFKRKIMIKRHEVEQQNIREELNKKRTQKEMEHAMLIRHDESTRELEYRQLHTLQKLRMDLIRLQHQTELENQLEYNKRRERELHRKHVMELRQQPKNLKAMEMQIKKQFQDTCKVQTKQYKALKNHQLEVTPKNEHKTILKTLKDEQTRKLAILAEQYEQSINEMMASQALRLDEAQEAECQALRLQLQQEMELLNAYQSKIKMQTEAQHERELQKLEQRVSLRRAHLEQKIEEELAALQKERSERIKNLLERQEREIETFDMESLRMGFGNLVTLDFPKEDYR
Sequence of UniProt Q13242 (Q13242 whole entry, looked up): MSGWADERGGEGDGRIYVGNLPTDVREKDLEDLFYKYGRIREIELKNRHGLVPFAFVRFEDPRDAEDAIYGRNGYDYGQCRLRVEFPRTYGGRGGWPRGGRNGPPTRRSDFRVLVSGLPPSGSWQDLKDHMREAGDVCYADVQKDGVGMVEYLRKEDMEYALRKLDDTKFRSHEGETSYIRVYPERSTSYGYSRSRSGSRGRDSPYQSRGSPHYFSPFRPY
Sequence of UniProt Q15208 (Q15208 whole entry, looked up): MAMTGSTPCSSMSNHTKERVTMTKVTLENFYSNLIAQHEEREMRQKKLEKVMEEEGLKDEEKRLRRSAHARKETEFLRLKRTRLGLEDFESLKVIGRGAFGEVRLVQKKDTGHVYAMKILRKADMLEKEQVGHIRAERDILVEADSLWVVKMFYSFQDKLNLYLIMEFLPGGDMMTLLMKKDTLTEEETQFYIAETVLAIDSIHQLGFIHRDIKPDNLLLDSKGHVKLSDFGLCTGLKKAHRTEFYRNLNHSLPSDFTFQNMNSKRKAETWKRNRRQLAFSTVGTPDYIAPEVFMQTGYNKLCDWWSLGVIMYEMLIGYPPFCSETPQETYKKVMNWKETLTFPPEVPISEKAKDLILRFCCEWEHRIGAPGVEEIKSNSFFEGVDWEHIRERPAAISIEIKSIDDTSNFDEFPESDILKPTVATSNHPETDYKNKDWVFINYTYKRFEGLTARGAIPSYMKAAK
Sequence of UniProt Q9ULP9 (Q9ULP9 whole entry, looked up): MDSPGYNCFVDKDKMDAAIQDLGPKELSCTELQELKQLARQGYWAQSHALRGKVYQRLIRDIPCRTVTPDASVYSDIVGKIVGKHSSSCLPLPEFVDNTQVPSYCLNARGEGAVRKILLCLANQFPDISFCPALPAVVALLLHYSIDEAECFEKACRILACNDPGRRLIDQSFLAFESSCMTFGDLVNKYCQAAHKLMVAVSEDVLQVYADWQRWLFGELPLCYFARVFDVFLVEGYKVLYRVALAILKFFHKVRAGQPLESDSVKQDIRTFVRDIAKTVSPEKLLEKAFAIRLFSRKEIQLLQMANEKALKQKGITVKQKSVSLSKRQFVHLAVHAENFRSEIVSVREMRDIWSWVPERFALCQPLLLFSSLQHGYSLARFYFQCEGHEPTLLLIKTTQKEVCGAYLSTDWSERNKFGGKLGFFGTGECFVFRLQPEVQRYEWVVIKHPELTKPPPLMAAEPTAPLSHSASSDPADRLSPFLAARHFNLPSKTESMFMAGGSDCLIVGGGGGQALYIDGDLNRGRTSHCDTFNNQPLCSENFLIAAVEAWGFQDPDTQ
Sequence of UniProt Q9BSF4 (Q9BSF4 whole entry, looked up): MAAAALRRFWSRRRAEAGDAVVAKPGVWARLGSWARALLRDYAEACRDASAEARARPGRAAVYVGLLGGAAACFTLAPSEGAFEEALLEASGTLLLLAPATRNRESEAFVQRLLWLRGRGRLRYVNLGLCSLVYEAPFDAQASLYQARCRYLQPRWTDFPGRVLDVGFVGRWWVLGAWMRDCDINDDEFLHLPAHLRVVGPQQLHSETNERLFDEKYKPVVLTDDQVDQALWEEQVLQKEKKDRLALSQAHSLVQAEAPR
Sequence of UniProt O95772 (O95772 whole entry, looked up): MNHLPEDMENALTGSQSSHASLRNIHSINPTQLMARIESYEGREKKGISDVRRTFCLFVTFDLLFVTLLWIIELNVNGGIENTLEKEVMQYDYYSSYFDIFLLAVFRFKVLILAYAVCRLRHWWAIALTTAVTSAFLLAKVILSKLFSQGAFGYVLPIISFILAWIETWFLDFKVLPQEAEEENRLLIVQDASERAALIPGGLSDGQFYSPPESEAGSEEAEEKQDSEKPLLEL
Sequence of UniProt Q9C0B7 (Q9C0B7 whole entry, looked up): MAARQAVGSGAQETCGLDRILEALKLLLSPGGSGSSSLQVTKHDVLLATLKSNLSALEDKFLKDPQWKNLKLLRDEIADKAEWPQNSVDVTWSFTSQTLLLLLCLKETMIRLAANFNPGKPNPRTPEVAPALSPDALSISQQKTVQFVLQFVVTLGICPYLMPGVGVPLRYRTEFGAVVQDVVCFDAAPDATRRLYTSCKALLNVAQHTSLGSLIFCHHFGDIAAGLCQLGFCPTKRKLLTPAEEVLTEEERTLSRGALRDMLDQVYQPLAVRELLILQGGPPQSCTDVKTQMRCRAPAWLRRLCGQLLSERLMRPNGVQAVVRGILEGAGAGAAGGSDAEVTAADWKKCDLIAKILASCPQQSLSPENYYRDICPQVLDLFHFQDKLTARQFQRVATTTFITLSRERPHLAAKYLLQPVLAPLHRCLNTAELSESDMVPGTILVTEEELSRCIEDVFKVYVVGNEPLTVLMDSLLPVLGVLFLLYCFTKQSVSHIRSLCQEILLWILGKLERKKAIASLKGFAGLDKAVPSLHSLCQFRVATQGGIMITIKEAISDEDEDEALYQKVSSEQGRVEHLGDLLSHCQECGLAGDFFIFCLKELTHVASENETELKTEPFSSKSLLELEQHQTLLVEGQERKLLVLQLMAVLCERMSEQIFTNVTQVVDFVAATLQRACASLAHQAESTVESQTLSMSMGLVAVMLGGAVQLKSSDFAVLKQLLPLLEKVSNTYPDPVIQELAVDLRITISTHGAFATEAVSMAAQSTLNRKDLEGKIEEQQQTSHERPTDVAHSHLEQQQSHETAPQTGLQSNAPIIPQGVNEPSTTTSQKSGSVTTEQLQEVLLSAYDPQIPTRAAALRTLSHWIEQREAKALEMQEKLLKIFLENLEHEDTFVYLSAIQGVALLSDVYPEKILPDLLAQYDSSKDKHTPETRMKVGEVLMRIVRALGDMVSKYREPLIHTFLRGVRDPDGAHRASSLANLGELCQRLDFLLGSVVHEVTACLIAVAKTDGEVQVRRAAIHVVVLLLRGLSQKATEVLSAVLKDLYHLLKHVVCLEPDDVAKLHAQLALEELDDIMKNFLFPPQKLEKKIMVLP
Sequence of UniProt Q92844 (Q92844 whole entry, looked up): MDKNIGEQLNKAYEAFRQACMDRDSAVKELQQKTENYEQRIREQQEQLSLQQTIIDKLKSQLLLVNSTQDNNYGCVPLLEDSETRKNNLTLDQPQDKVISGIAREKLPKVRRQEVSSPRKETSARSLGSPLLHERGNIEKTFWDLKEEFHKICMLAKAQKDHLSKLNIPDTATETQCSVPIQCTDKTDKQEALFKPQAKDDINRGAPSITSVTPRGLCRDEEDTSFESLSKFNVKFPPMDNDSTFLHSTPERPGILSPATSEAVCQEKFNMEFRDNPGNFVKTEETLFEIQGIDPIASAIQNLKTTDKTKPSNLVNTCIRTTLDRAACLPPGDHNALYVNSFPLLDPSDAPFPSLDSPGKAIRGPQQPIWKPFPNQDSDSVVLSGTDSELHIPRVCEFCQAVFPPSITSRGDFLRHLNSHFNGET
Sequence of UniProt Q9Y5L4 (Q9Y5L4 whole entry, looked up): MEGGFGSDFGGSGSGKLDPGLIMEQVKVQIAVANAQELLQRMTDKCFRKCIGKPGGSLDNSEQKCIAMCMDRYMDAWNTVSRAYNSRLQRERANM
Sequence of UniProt Q8N5G0 (Q8N5G0 whole entry, looked up): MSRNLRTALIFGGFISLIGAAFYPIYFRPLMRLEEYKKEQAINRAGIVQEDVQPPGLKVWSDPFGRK

| Target | log2 fold change |
| --- | --- |
| STK38 (UniProt Q15208) | -0.021 |
| TBC1D24 (UniProt Q9ULP9) | 0.037 |
| SMARCA4 (UniProt P51532) | 0.102 |
| TAOK3 (UniProt Q9H2K8) | 0.037 |
| SP100 isoform 4 (UniProt P23497) | 0.022 |
| SLC35B4 (UniProt Q969S0) | 0.105 |
| TBRG4 (UniProt Q969Z0) | -0.154 |
| TIMM10B (UniProt Q9Y5J6) | -0.189 |
| SMIM20 isoform 2 (UniProt Q8N5G0) | 0.054 |
| SPTBN4 (UniProt Q9H254) | 0.078 |
| TGFBI (UniProt Q15582) | 0.009 |
| STARD3NL (UniProt O95772) | -0.003 |
| TJP1 (UniProt Q07157) | -0.015 |
| TANGO6 (UniProt Q9C0B7) | -0.026 |
| TANK (UniProt Q92844) | -0.048 |
| SRC isoform 2 (UniProt P12931) | 0.153 |
| SUOX (UniProt P51687) | -0.01 |
| SNRNP40 (UniProt Q96DI7) | 0.037 |
| SNX11 (UniProt Q9Y5W9) | 0.037 |

| Target | log2 fold change |
| --- | --- |
| TIMM13 (UniProt Q9Y5L4) | 0 |
| TATDN2 (UniProt Q93075) | -0.013 |
| SRSF9 (UniProt Q13242) | 0.138 |
| SLC35F6 (UniProt Q8N357) | -0.067 |
| SMCHD1 (UniProt A6NHR9) | 0.043 |
| SP3 (UniProt Q02447) | 0.059 |
| TBC1D20 isoform 3 (UniProt Q96BZ9) | 0.083 |
| SYK (UniProt P43405) | 0.038 |
| TIMM29 (UniProt Q9BSF4) | -0.025 |
| SMARCE1 (UniProt Q969G3) | 0 |
| SRSF6 (UniProt Q13247) | 0.062 |
| SRSF4 (UniProt Q08170) | 0.05 |
| SULT1A1 (UniProt P50225) | 0.381 |
| SLC27A4 (UniProt Q6P1M0) | 0.032 |
| SSB (UniProt P05455) | 0.028 |
| TLK2 isoform 2 (UniProt Q86UE8) | 0.074 |
| TMBIM1 (UniProt Q969X1) | -0.017 |
| STK11IP (UniProt Q8N1F8) | -0.243 |
